Screens: PubChem, National Center for Advancing Translational Sciences (NCATS)
Only some compounds are listed: those with a hit (about 7% of all), similar ones and a draw of the others.
DRD3 antagonist: qHTS of D3 Dopamine Receptor Antagonist: qHTS | D(3) dopamine receptor (Homo sapiens), P35462 | 2.5% of 360,000 active | D3R cells, DiscoveRx beta-arrestin luminescence, antagonist mode; active compounds read low | max response, negative = inhibition, %; in the data active = max response below about -50%; inconclusive = no clear call, values can overlap the other calls
Target sequence (P35462 whole entry, looked up): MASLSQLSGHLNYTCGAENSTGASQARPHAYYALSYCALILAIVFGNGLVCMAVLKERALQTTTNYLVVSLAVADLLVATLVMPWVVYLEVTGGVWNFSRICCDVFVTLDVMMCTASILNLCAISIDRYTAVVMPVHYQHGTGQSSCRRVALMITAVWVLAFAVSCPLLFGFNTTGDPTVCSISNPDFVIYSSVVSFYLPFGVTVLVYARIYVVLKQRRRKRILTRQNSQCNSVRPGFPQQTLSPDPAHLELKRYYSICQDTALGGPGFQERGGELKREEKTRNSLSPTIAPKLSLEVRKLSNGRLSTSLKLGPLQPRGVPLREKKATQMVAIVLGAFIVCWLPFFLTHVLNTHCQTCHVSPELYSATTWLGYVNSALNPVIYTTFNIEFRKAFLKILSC
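Cells plated overnight at 1500 cells/well, then exposed to library compounds with dopamine controls for 90 minutes at 37 degrees C. DiscoveRx reagent added for 30–60 minutes at room temperature; luminescence read, quantitative HTS format.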
ATXN2 expr inh: Primary qHTS for Inhibitors of ATXN expression. HEK-293 ATXN2-luciferase reporter, luminescence, 24 h. Potency, µM (titrated, usually from 57 µM), most hits filed as inhibitors. 0.72% of 360,000 active. AID 1745845, 2022; note: nearly all actives have a fitted effect of over 55% in size
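ATXN2-luciferase reporter cells (luciferase flanked by upstream and downstream ATXN2 gene portions) were treated 24 h at 37 °C with compounds at up to 57 uM. SteadyGlo luminescence gave expression; GF-AFC fluorescence gave viability.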
D3 ag: qHTS of D3 Dopamine Receptor Agonist: qHTS. max activation, %. D3R DiscoveRx beta-arrestin cells, luminescence, 90 min. D(3) dopamine receptor (Homo sapiens), P35462. 0.58% of 410,000 active; in the data active = max activation above about 30%
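Agonist-mode cell screen: cells plated at 1500/well and incubated overnight at 37 °C, then exposed to library compounds for 90 min at 37 °C. Detection reagent was added for 30–60 min at room temperature, and luminescence was read.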
IL1B secr inh: qHTS for Inhibitors of Inflammasome Signaling: IL-1-beta AlphaLISA Primary Screen; THP-1 LPS/ATP IL-1B secretion, AlphaLISA, 16 h; active compounds read low; activity change, % at 57.5 µM; 4.7% of 360,000 active; AID 743279, 2014; in the data active = activity change below about -50%; inconclusive = mostly about -30% to -49%
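THP-1 cells pretreated 1 hr with compounds (up to 57.5 uM final), then stimulated with LPS (250 ng/mL final) plus ATP (1.25 mM final); secreted IL-1B measured by AlphaLISA after 16 hr, decreased signal indicating inhibition.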
Integrin act MD: qHTS for Activators of Integrin-Mediated Alleviation for Muscular Dystrophy; alpha7betagal myoblasts, beta-gal FDG fluorescence, 48 h; Potency, µM (highest dose often 38.3 µM), actives largely listed as activators; 0.064% of 350,000 active; AID 624291, 2012; note: nearly all actives have a fitted effect of over 60% in size
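alpha7betagal+/- myoblasts (passage 13, 250/well) treated 48 h at 37C with compounds at 1:260 dilution of DMSO stock. Lysed, then beta-galactosidase activity read as FDG fluorescence (ex 480/em 540) after 30 min, with pre-read for autofluorescence.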
S2 tox: Viability Counterscreen for Primary qHTS for Inhibitors of ATXN expression. S2 cells (HEK-293 line with an ATXN2-luciferase reporter) viability, CellTiter-Fluor protease fluorescence, 24 h. Potency, µM (doses to about 56.7 µM), most hits filed as cytotoxic. 0.49% of 400,000 active; note: nearly all actives have a fitted effect of over 40% in size
A number is an active result; . = inactive; ? = inconclusive; / = no result shown; ! = not confirmed by another sample; [ ] = another dose, or the depositor's remark. Unless noted, calls come from the whole dose curve; as a rule, active = well fitted curve in the direction sought with a large enough effect; inconclusive = small, poorly fitted or top-dose-only effect, or another doubt; inactive = no such curve, though single readings can be large; an effect the other way counts as inactive or inconclusive.

SMILES	DRD3 antagonist	ATXN2 expr inh	D3 ag	IL1B secr inh	Integrin act MD	S2 tox
CSc1nnc(NC(=O)c2cccc(S(=O)(=O)N3CCOCC3)c2)s1	.	.	.	.	.	.
NC(N)=NN=Cc1ccnc2ccccc12	.	.	.	-104	/	.
Cc1csc(NC(=O)CSc2nc3ccccc3c3c2CCCC3)n1	.	.	.	.	.	.
Cc1cc(C)n(-c2nc(Nc3ccccc3C(F)(F)F)nc(-n3nc(C)cc3C)n2)n1	.	22µM	.	-54	.	?
COc1ccc(CN2CCC(=O)N([C@H](CO)CC(C)C)CC2)cc1	.	.	.	.	.	.
CCN(CC)S(=O)(=O)c1ccc(O)c(NS(=O)(=O)c2ccccc2F)c1	.	.	.	.	.	.
CCN(CC)CCNC(=O)c1ccc(NC(=O)c2cccc(S(=O)(=O)N3CCc4ccccc43)c2)cc1	.	.	.	-84.6	.	.
COc1ccc2cc(-c3ccn[nH]3)ccc2c1	.	.	.	.	.	.
Nc1ccc2oc3ccc(N)cc3c(=O)c2c1	?	.	.	-73	.	.
CC(C)(CO)NCC(O)COc1ccc2c(c1)CCC2 (stereo not drawn)	.	.	.	.	.	.
COc1cccc(CNCCc2c[nH]c3ccccc23)c1OCc1ccccc1	.	?	.	/	.	.
COc1ccc(/C=C/c2c([N+](=O)[O-])c(=O)n(C)c(=O)n2C)c(OC)c1OC	.	.	.	-58.2	.	.
N#C/C(=C/c1ccc(Sc2nc3ccccc3[nH]2)o1)c1ccccc1F	.	?	.	-96	.	?
O=C(NC1CC1)C1CC(=O)N(c2cccc(Cl)c2Cl)C1 (stereo not drawn)	.	.	.	.	.	.
CCOC(=O)c1c(C)[nH]c(C)c1S(=O)(=O)NCC1CCN(Cc2ccc(C)cc2)CC1	-53.8	.	.	.	.	.
CCOc1ccc2[nH]c3c(N4CCc5ccccc5C4)ncnc3c2c1	.	.	.	/	.	?
OC(CNCc1ccccc1)COCc1ccc(Cl)cc1 (stereo not drawn)	.	.	.	.	.	.
COc1ccc2[nH]c(C)cc(=O)c2c1	.	.	.	.	.	.
Cc1ccc(CN(C(=O)c2ccc(Cl)c([N+](=O)[O-])c2)C2CCS(=O)(=O)C2)o1 (stereo not drawn)	.	.	.	-94.8	.	.
CCCCCCN1C[C@@H](n2cc(-c3ccc(F)cc3)nn2)[C@H](O)C[C@@H]1c1ccc(Cl)cc1	.	?	.	.	.	18µM
CN1CCN(C2=C(Cl)C(=O)C(c3cnc(N4CCCCC4)s3)=C(Cl)C2=O)CC1	.	?	.	.	.	25.1µM
CCOC(=O)N1CCN(C(=O)CSCc2ccc(Br)cc2)CC1	.	.	.	-60	.	.
CCOc1cc(/C=N\Nc2ncc(F)c(N3CCOCC3)n2)ccc1Oc1nc(Cl)ncc1F	.	.	.	-83.5	.	?
CC(Sc1nnc(Cc2cccs2)n1C1CCCCC1)C(=O)NCc1ccco1 (stereo not drawn)	.	.	.	.	.	.
CC(C)Cc1cc(C(=O)NCc2ccco2)no1	.	.	.	.	.	.
SMILES	DRD3 antagonist	ATXN2 expr inh	D3 ag	IL1B secr inh	Integrin act MD	S2 tox
CC1=CC2=NC(=O)/C(=C/c3cccn3Cc3ccccc3)C(=N)N2O1	?	.	.	.	.	.
Cc1cccc(C)c1OCC(O)CNC(C)C (stereo not drawn)	.	.	.	.	.	.
COC(=O)c1ccc(/C=C2/SC(=S)N(CCCC(=O)Nc3ccccn3)C2=O)cc1	.	?	.	.	.	.
COc1ccccc1NC(=S)NNC(=O)c1cc(C)nn1C	-70.3	.	.	.	.	.
O=S(=O)(Cc1cc(Cl)nc(-c2ccccc2)n1)c1ccccc1	.	32µM	.	-70	.	?
COCCN(C(=O)/C=C/c1ccccc1)c1c(N)n(Cc2ccccc2)c(=O)[nH]c1=O	.	.	.	.	.	.
COc1cccc(-c2nc(SCc3cc(=O)c4ccc(C)c(C)c4[nH]3)n[nH]2)c1	/	?	.	/	/	.
Cc1cc(C(C)(C)C)cc(C)c1C[n+]1ccc2ccccc2c1	.	.	.	-52	?	.
COc1ccc(CC(C)N2CCN(c3ccccc3)CC2)cc1OC (stereo not drawn)	-147	.	.	.	.	.
CCOC(=O)C(NC(=O)CCl)(Nc1sc(C)c(CC)c1C#N)C(F)(F)F (stereo not drawn)	.	.	.	-106.9	.	.
CN1CCc2cc(O)c(O)cc2C(c2ccccc2)C1 (stereo not drawn)	.	.	108	.	/	.
Cc1ccccc1N1CCN(Cc2ccc(Br)o2)CC1	-58	.	.	.	.	.
C[C@@H]1CN([C@@H](C)CO)C(=O)c2cc(-c3ccccc3F)cnc2O[C@H]1CN(C)Cc1cccc(F)c1	.	.	.	.	.	?
Cc1[nH][nH]c(=O)c1C(c1ccc(-c2ccc(F)cc2)o1)c1c(C)[nH][nH]c1=O	.	.	.	?	.	.
O=C(CCS(=O)(=O)Cc1ccc(Cl)cc1)NCCCN1CCN(c2ccccc2F)CC1	-69.7	.	.	?	.	.
COc1ccc(CNCCC(c2ccccc2)c2ccc3c(c2)OCO3)cc1 (stereo not drawn)	-74	25µM!	.	-87	.	22µM
O=C(NCCc1ccccn1)c1cccc(S(=O)(=O)N2CCc3ccccc32)c1	.	.	.	.	.	.
C=CCN(C(=O)CCC(=O)Nc1cc(C)on1)C(C(=O)NC(C)(C)CC)c1cccc(OC)c1OC (stereo not drawn)	.	.	.	.	.	.
CC(=O)OCC(=O)[C@@]1(OC(C)=O)[C@H](C)C[C@H]2[C@@H]3C[C@H](F)C4=CC(=O)C=C[C@@]4(C)[C@]3(F)[C@H](O)C[C@@]21C	/	/	/	/	/	.
Clc1ccc(CN2CCc3c([nH]c4ccccc34)C2)cc1Cl	.	/	.	-70	.	?
CSc1ccc(-c2cccc([N+](=O)[O-])c2)nn1	.	.	.	.	.	.
CC[C@]12c3[nH]c4ccccc4c3CCN1C(=O)C(CC(=O)NCCCOC)C[C@@H]2C(=O)N1CCN(C(=O)c2ccco2)CC1 (stereo partly drawn)	?	.	.	.	.	.
C#CCOCCOCCOCCNc1nc(N2CCN(C(=O)[C@H]([C@@H](C)CC)n3cc([C@@H](N)CC(C)C)nn3)CC2)nc(N2CCN(C(=O)[C@H](Cc3ccc(O)cc3)n3cc([C@@H](N)C(C)CC)nn3)CC2)n1 (stereo partly drawn)	-50	.	.	.	.	.
CCN(CC)C(=O)c1ccc(S(=O)(=O)Cc2ccc(C)cc2)c([N+](=O)[O-])c1	.	.	.	-68.2	.	.
O=C(CCN1C(=O)/C(=C/c2ccc(F)cc2)SC1=S)NC1C=CS(=O)(=O)C1 (stereo not drawn)	.	/	.	?	.	?
CCN(CC)c1nc(Oc2ccc(C(=O)OC)cc2)nc(N2CCOCC2)n1	.	/	.	.	.	.
